Screens from PubChem BioAssay.
HCV inhibitor: inhibitors of hepatitis C virus infection; Huh7.5.1 HCVcc-Cre infection, luciferase reporter, 44 h; Potency, µM (series often up to 41.8 µM), without a hit: top-dose activity change, negative = inhibition, usual class: inhibitors; 340,000 tested, 3.4% active; note: potency is the fitted concentration of half-maximal effect
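Cells (1,000/well) were plated 4 h before compound, then infected with HCVcc-Cre virus (~0.5 moi). After 44 h further culture, infection was read as luciferase luminescence following a 15 min substrate incubation at room temperature.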
Giardia FBPA inh: inhibitors of Giardia lamblia fructose-1,6-bisphosphate aldolase | purified Giardia FBPA | AID 2451 | Potency, µM (top dose mostly 59.6 µM), for the others: top-dose activity, negative = inhibition, usual class: inhibitors | 290,000 tested, 0.71% active; note: potency is the fitted concentration of half-maximal effect; nearly all actives have a fitted effect of over 55% in size
Target sequence (A8B2U2 whole entry, looked up): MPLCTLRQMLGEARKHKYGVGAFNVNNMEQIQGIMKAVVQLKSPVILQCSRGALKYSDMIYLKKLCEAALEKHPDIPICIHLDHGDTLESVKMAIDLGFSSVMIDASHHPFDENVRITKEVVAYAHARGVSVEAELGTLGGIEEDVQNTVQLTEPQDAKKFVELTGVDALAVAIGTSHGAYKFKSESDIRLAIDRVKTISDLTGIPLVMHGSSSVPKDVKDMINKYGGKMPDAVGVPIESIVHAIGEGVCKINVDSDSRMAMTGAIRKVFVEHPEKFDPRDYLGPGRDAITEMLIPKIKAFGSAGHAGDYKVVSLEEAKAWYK
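Giardia FBPA (40 nM reagent) was preincubated 10 min at RT with compound (up to 57.5 uM final), then substrate plus GAPDH/TPI/NAD/arsenate coupling system with diaphorase/resazurin was added; resorufin fluorescence (525/598 nm) was read after 20 min.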
MARV entry inh: inhibitors of Marburg virus binding or cell entry; Marburg virus pseudotyped entry inhibition, cell reporter; Potency, µM (series often up to 37.8 µM), for the others: top-dose activity change, negative = inhibition, usual class: inhibitors; 300,000 tested, 1.8% active; calls by dose curve; tested in HEK293 cells; note: potency is the fitted concentration of half-maximal effect
HCMV inh: human cytomegalovirus inhibition. HFF cells, HCMV-luciferase reporter, 72 h; stronger effect = lower value. activity change, negative = inhibition, % at 57.5 µM. 410,000 tested, 4.5% active. AID 1259415; in the data active = activity change below about -60%; inconclusive = no clear call, values can overlap the other calls; inactive = above about -39%
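Steps: HFFs plated, 16 h 37C; compounds added; HCMV-luciferase added to MOI 1 PFU/cell; 72 h 37C; OneGlo reagent, 5 min room temperature; luminescence read, normalized to controls.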
LASV entry inh: Lassa virus entry inhibition. Lassa virus pseudotype entry inhibition, cell reporter. Potency, µM (highest dose often 37.9 µM), for inactives: top-dose activity change, negative = inhibition, most hits filed as inhibitors. 300,000 tested, 1.2% active. AID 540256; calls by dose curve; tested in HEK293 cells; note: potency is the fitted concentration of half-maximal effect; nearly all actives have a fitted effect of over 50% in size
FMDV inh: blocks foot and mouth disease virus; Potency, µM (top dose mostly 57.9 µM), for inactives: top-dose activity change, negative = inhibition, actives largely listed as inhibitors; 410,000 tested, 1.2% active; FMDV antiviral cell-based qHTS; AID 1159524; calls by dose curve; tested in HEK293T cells; note: read-out not given here; potency is the fitted concentration of half-maximal effect; nearly all actives have a fitted effect of over 45% in size
* marks the source's active call; other numbers are inactive results; ? = inconclusive; · = no result shown; ! = not active in a repeat; [ ] = remark or other dose. The list is not random: actives were taken first. Their share in the collection is about 8.3%. Unless noted, calls come from the whole dose curve; as a rule, active = well fitted curve in the direction sought with a large enough effect; inconclusive = small, poorly fitted or top-dose-only effect, or another doubt; inactive = no such curve, though single readings can be large; an effect the other way counts as inactive or inconclusive. % is set by controls: 0 for no effect and ±100 for the full control effect.

SMILES	HCV inhibitor	Giardia FBPA inh	MARV entry inh	HCMV inh	LASV entry inh	FMDV inh
CCc1ccccc1NC(=O)NC(CC)Cn1nnc2ccccc2c1=O (stereo unspecified)	·	·	17%[46.1 µM]	33	?	-19%
O=C(CN1C(=O)/C(=C2\SC(=S)N(C3CCS(=O)(=O)C3)C2=O)c2ccccc21)Nc1ccc(F)cc1 (stereo unspecified)	11%	-14%	4%[46.1 µM]	?	13%	13µM*
CCn1c(=S)sc2c(=O)n(-c3ccccc3)c(SC)nc21	?	-6%	-13%	-61*	-3%	18µM*
CCN(CCNC(=O)C1CCN(Cc2nc(-c3cccc(Cl)c3)oc2C)CC1)c1ccccc1	?	-21%	?	84	?	40µM*
Cc1nn(Cc2cccc(F)c2)c(C)c1NC(=O)c1ccc(COc2ccccc2Cl)cc1	10µM*	-2%	-8%	-76*	-32%[14.3 µM]	?
Cc1cc2c(c(=O)n1-c1ccccc1)C1O[C@](c3ccsc3)(Cc3ccccc31)O2	·	0%[12.9 µM]	·	·	·	·
O=C(Nc1cccc(Cl)c1)N1CCN(Cc2ccccc2)CC1	-14%	-4%	-1%	47	·	34%
CC1Cc2ccccc2N1S(=O)(=O)c1cccc(C(=O)NCc2ccncc2)c1 (stereo unspecified)	?	·	7.9µM*	-89*	-20%	-30%
CCOC(=O)C1CCN(C(=O)CSc2cc(=O)n(CC)c3ccccc23)CC1	11µM*	0%	0%	6	-22%[14.3 µM]	14%
C[N+]1(C)CCO[C@@](O)(c2ccc(-c3ccc([C@]4(O)C[N+](C)(C)CCO4)cc3)cc2)C1	·	·	16%	·	·	·
Cc1ccc(NC(=O)CSc2nc3c(sc4ccccc43)c(=O)n2CCCC(=O)NC2CCCC2)cc1C	·	·	2%[46.1 µM]	-6	-21%[46.1 µM]	-6%
COc1ccc(O[C@H]2C=C[C@@H](c3ccccc3)O[C@H]2COC(=O)NCc2cccc3ccccc23)cc1	·	-1%[12.9 µM]	-28%[14.2 µM]	·	·	·
CC(=O)Nc1ccc2nc(NC(=O)c3ccc([N+](=O)[O-])o3)sc2c1	-21%	2%	?	-102*	?	-16%
COc1cc(NS(C)(=O)=O)ccc1Nc1c2ccccc2nc2ccccc12	0.89µM*	-5%	0.73µM*	-97*	0.58µM*	-18%
COc1ccc(OC)c(N2Cc3cc(C)c(C)cc3C2)c1	22µM*	?	?	7	-22%	0%
COc1ccc(-c2ccc(C(C)=O)cc2)cc1C1C2C=CCCC2(C)C(=O)N1Cc1ccccc1 (stereo unspecified)	·	-5%	·	·	·	·
COc1ccccc1CN1CCC2(CC1)CCN(S(=O)(=O)c1ccccc1)CC2	·	0%	·	·	·	-14%
COC(=O)/C=C/c1sc2nc(C)cc(C)c2c1N=CN(C)C	-13%	-13%	?	-68*	3%	5%
CN(C)S(=O)(=O)c1ccc(C(=O)OCC2COC(C)(C)O2)cc1 (stereo unspecified)	4%	9%	?	?	-1%	-14%
Cc1ccc(CSc2nnc3[nH]c(=O)cc(C)n23)cc1	·	·	·	-3	-12%[46.1 µM]	-7%
CN(CCOc1ccc(Cl)cc1)C(=O)c1cccc(S(=O)(=O)N2CCN(Cc3ccccc3)CC2)c1	2.5µM*	·	·	?	·	10µM*
Cc1ccc(S(=O)(=O)N2CC(=O)Nc3ccccc32)c(C)c1NS(C)(=O)=O	17%	7%	5%[46.1 µM]	-32	1%[46.1 µM]	-10%
CCN(C(=O)c1ccc(NC(=O)Cc2ccccc2)cc1)c1ccccc1	-10%	·	3%	-67*	-24%	-18%
O=C(CN1C(=O)/C(=C/c2cccc(Br)c2)SC1=S)NCCCN1CCOCC1	10%	·	-1%	-18	-13%	16%
Cc1nc(NC2CCCCC2)c2nc(-c3ccccc3)n(CCCN3CCCCC3C)c2n1 (stereo unspecified)	·	5%	·	·	·	·
SMILES	HCV inhibitor	Giardia FBPA inh	MARV entry inh	HCMV inh	LASV entry inh	FMDV inh
CCOC(=O)C1(CCOc2ccccc2)CCN(Cc2cccc(OC)c2OC)CC1	28µM*	0%	?	-3	?	?
COCCNCc1ccc(C(C)C)cc1	7%	-8%	·	-26	·	-4%
Cc1cc(Br)cn2c(Cc3ccsc3)c(-c3ccco3)nc12	·	·	·	57	·	35µM*
Nc1cc(=O)[nH]c(SCc2ccc(Cl)cc2Cl)n1	3.2µM*	-4%	·	-60*	·	?
CNc1nc2c(c(=O)n(C)c(=O)n2C)n1Cc1ccccc1	?	1%	?	-65*	-16%	?
CN(C)c1nc(N(C)C)nc(N(C#N)CCOc2ccccc2)n1	11µM*	-1%	-23%	-23	-20%	?
CCOC(=O)c1sc(NC(=O)CSc2nc3ccccc3o2)c(C(=O)OCC)c1C	7%	1%	?	37	24%	-20%
COc1ccc2c3c(n(C)c2c1)[C@@H](CO)N(C(=O)c1cnccn1)CC31CN(C(C)=O)C1	·	·	·	2	·	·
COc1cc(CC(=O)OCC(=O)Nc2sccc2C(N)=O)cc(OC)c1OC	10µM*	-3%	11µM*	-39	?	?
COc1ccccc1CC(=O)Nc1cccc(S(=O)(=O)N2CCOCC2)c1	?	·	9%	1	-8%	-1%
CN(C)CCNC(=O)c1sc2nc(-c3ccccc3)cc(C(F)(F)F)c2c1N	10µM*	-7%	5µM*	-9	?	-25%
CN(C)CCNC(=O)C(=O)c1c(-c2ccccc2)cc2ccccn12	4%	5%	-5%[46.1 µM]	-40	3%	-6%
Cc1ccccc1NC(=O)c1c2c(nc3ccccc13)CCC2	-15%	-6%	10%[46.1 µM]	-71*	15%	-15%
COc1ccc(OC)c(CN2CCN(S(=O)(=O)c3ccc(NC(C)=O)cc3)CC2)c1	-16%	?	-17%[46.1 µM]	-18	-14%	-4%
COc1ccc(-c2noc(-c3ccc(NCc4ccccc4OC)c([N+](=O)[O-])c3)n2)cc1	·	·	16%[46.1 µM]	12	17%[46.1 µM]	-20%
O=C(Nc1ccccc1F)c1ccc(COc2ccc(Cl)cc2Cl)o1	?	5%	-15%[46.1 µM]	17	?	14%
Fc1ccccc1Cn1c(-c2ccccc2)nc2ccccc21	·	·	-19%[46.1 µM]	-61*	?	?
CN1C(=O)/C(=C\c2ccc(Br)s2)C(=O)NC1=S	?	6%	?	-1	0%[46.1 µM]	32µM*
CC(C)N(Cc1nccn1C)C(=O)c1cc(COc2ccc3ncccc3c2)on1	?	1%	-22%[46.1 µM]	-71*	?	-6%
CC1=NNC(=O)/C1=C\c1cn(-c2ccccc2)nc1-c1ccc(F)cc1	4.5µM*	-13%	8.9µM*	·	?	11µM*
CCOc1ccc(C(=O)Nc2ccc3oc(-c4ccc5ccccc5c4)nc3c2)cc1	·	·	·	-9	5%[46.1 µM]	14%
CCOc1ccc(S(=O)(=O)N(C)C)cc1-c1nc2c(C(C)(C)C)nn(C)c2c(=O)[nH]1	8%	-1%	2%	-17	-20%	·
C/C(=N\Nc1ccccn1)c1ccc(C#N)cc1	-22%	-7%	-2%[46.1 µM]	-23	·	33%
CCCC(=O)Nc1ccc2nc(SCCOc3ccccc3)sc2c1	·	·	-26%[46.1 µM]	-60*	-16%[46.1 µM]	-17%
COc1cc2ccccc2cc1C(=O)Nc1ccc(Cc2ccncc2)cc1	10µM*	-20%	?	14	?	-32%
